HSD17B inh: blocks hydroxysteroid 17-beta dehydrogenase activity; Potency, µM (titrated, usually from 57.1 µM), for inactives: at the top dose activity change, negative = inhibition, actives largely listed as inhibitors; hit rate 7.6% among 75,000; Q99714; recombinant HSD17B10, NADH fluorescence kinetic;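 also: the protocol describes HADH2 (HSD17B10) and not the HSD17B4 of the title; potency is read from the fitted curve at half-maximal effect; % is scaled to controls: 0 for no effect and ±100 for the full control effect; nearly all actives have a fitted effect of over 70% in size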
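20 nM HADH2, pH 9.0 Tris/Tween; cpd preinc 15 min RT; start w/ 1 mM NAD+ + 90 uM b-hydroxybutyryl-CoA; kinetic fluor ex360/em450 q30s x 4 min; delta last-first.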
AID923: qHTS Assay for Allosteric/Competitive Inhibitors of Caspase-1: Spectroscopic Profiling in AFC Spectral Region | compound fluorescence, AFC spectral region (405/520 nm) | hit rate 1.1% among 75,000 | AID 923, 2007 | Potency, µM (highest dose often 57.5 µM), for inactives: at the highest dose fluorescence increase, most hits filed as activators; also: potency is read from the fitted curve at half-maximal effect; 0% is about no effect
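Titrations up to 57 uM read every 20 sec for 3 min (405/520 nm) with 50 nM caspase 1 and 5 uM Ac-WEHD-AFC, pH 7.5 HEPES buffer. Fluorescence-vs-time intercept gave baseline, scaled against on-plate AFC standard.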
HADH2 inh: HADH2 (human) dehydrogenase inhibition. recombinant HADH2, NADH fluorescence, beta-hydroxybutyryl-CoA. AID 886. Q99714. Potency, µM (series often up to 57.1 µM), for the others: top-dose activity change, negative = inhibition, usual class: inhibitors. hit rate 3.4% among 73,000; also: potency is read from the fitted curve at half-maximal effect; % is scaled to controls: 0 for no effect and ±100 for the full control effect; nearly all actives have a fitted effect of over 60% in size
Target sequence (Q99714 whole entry, looked up, one chain of several): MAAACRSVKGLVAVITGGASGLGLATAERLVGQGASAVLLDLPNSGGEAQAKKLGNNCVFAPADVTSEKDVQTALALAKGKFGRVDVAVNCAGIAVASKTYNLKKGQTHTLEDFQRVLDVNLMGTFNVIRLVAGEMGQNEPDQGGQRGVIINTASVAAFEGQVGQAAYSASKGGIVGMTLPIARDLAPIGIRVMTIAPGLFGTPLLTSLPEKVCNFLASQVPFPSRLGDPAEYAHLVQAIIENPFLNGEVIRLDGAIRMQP
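His-tagged recombinant enzyme from E. coli, 20 nM, preincubated 15 min RT with compound; reaction started with 1 mM NAD+ and 90 uM beta-hydroxybutyryl-CoA in 100 mM Tris-HCl pH 9.0. NADH fluorescence (ex 360/em 450) read over 4 min; last-minus-first difference.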
A350 fluor: compounds fluorescent in Alexa 350 spectral region. max dye-equivalent concentration, M. hit rate 11% among 59,000. Compound autofluorescence, 340/450 nm, Alexa 350 dye-equivalents; stronger effect = higher value; in the data active = max dye-equivalent concentration above about 10 nM; inconclusive = mostly about 1.1 nM to 9.6 nM
CRE-bla Fsk: modulators of forskolin-stimulated CRE signaling in CHO cells; CHO CRE-bla reporter (cAMP response element driving beta-lactamase), forskolin EC10, beta-lactamase ratio; Potency, µM (highest dose often 38.2 µM), inactives show at the highest dose activity change, negative = inhibition, usual class: activators; hit rate 2.5% among 71,000; active = well fitted activation curve with a large enough effect in the signal ratio, with a control signal flat, not every such curve was filed as active; inconclusive = small, poorly fitted or top-dose-only effect, or effect the other way, or a change in a side signal; the % refers to the signal ratio; also: potency is read from the fitted curve at half-maximal effect; % of control where 0% means no effect
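Reporter-gene assay: CHO cells with beta-lactamase behind cAMP responsive elements, co-treated with compound and EC10 NKH 477 for 3 hours at 37 degrees Celsius. Activity came from the 460/530 nm CCF4 emission ratio.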
4MU fluor: 4-MU region autofluorescence; compound autofluorescence, 340/450 nm, 4-MU equivalents; stronger effect = higher value; max dye-equivalent concentration, M; hit rate 11% among 59,000; AID 589; in the data active = max dye-equivalent concentration above about 10 nM; inconclusive = mostly about 1.1 nM to 9.6 nM
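Intrinsic fluorescence at 340/450 nm (ex/em) was read after 15 min at room temperature in pH 8.0, 100 mM Tris. Each compound concentration expressed as 4-MU-equivalent concentration from a six-point 4-MU standard series on each plate.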
CHO via 24h: cytotoxicity in CRE-bla CHO cells at 24 h | 120 tested, under 10 active | CRE-bla CHO viability, ATP luminescence, 24 h | activity, negative = viability loss, % at 46.1 µM | shares compounds with CRE-bla Fsk
CHO tox 40h: cytotoxicity in CRE-bla CHO cells at 40 h; shares compounds with CRE-bla Fsk; CRE-bla CHO viability, ATP luminescence, 40 h; Potency, µM, inactives show max response, actives largely listed as inhibitors; 120 tested, under 10 active
CRE-luc potent: boosts CRE luciferase signal in HEK293 cells; shares compounds with CRE-bla Fsk; HEK293 CRE-luc2P, NKH477 EC10 potentiation, luminescence, 4 h; Potency, µM (doses to about 38.3 µM), for the others: at the highest dose activity, positive = activation, usual class: activators; hit rate 80% among 120; AID 907
Active calls of the source: *; i = inactive; u = inconclusive; x = no result shown; ! = not active in a repeat. A selection: hits, their analogues and other compounds. The true share with any hit is near 14%. Unless noted, calls follow the shape of the dose curve; as a rule, active = well fitted curve in the direction sought with a large enough effect; inconclusive = small, poorly fitted or top-dose-only effect, or another doubt; inactive = no such curve, though single readings can be large; an effect the other way counts as inactive or inconclusive.

SMILES | HSD17B inh | AID923 | HADH2 inh | A350 fluor | CRE-bla Fsk | 4MU fluor | CHO via 24h | CHO tox 40h | CRE-luc potent
Cc1ccc(Nc2c3c(nc4ncnn24)CCC3)cc1 | -1% | 1% | 3% | i | 17% | i | 10 | -14% | 13µM*
O=C(O)Cn1cc(C(=O)c2ccco2)c2ccccc21 | -30% | 2% | -21% | u | -7% | u | x | x | x
CCn1cc(C(=O)Nc2ccc3c(c2)OCCO3)c2cc(OC)c(OC)cc2c1=O | 5% | -1% | 1% | x | 1.3µM* | x | -8 | -18% | 0.71µM*
Nc1nc(CSCc2ccccc2)nc(N2CCOCC2)n1 | -1% | 1% | -10% | i | 26% | i | 3 | -12% | 2.8µM*
Fc1ccc(CSc2ncnc3c2oc2ccccc23)cc1 | -7% | -2% | -7% | u | 1µM* | i | 7 | -21% | 7.9µM*
Cc1nn(-c2ccccc2)c2sc(C(=O)N3CCCCC3)cc12 | -2% | -1% | -16% | i | 3.2µM* | i | -18 | u | 10µM*
O=C(c1cnccn1)N1CCC[C@@]2(CCN(Cc3cc(C(F)(F)F)cc(C(F)(F)F)c3)C2)C1 | 7% | 0% | 11% | i | -4% | i | x | x | x
COc1ccc(Nc2nc(Nc3ccc(OC)cc3)nc(-n3[nH]c(=O)c(C)c3C)n2)cc1 | x | x | x | i | x | i | u | u | 0.5µM*
COc1ccc([C@@H]2CNC(=O)C2)cc1OC1CCCC1 | -6% | -1% | 7% | i | 0.01µM*! | i | -6 | -12% | 0.028µM*
CN1C(=O)NC(c2ccccc2)C2=C1CN(Cc1ccccc1)C2=O (stereo not drawn) | x | x | x | i | x | i | -3 | -1% | 21%
O=C(OCc1nnc(-c2ccccc2)o1)C1=COCCO1 | -1% | 1% | -1% | i | -5% | i | x | x | x
Cc1ccc(-n2ncc3c(=O)[nH]c(SCC(=O)N4CCOCC4)nc32)cc1 | 1% | 2% | 9% | i | 19% | i | 4 | 2% | u
O=c1[nH]c(SCc2ccccc2Cl)nc2c1cnn2-c1ccccc1 | 37% | 1% | 16% | x | 0.79µM* | x | -19 | -21% | 6.3µM*
Nc1nonc1-c1nc2ccccc2n1CC(=O)N1CCCCC1 | 3% | 0% | 10% | i | 2% | i | x | x | x
CC1(C)Cc2c(C#N)c(SCC(=O)c3ccccc3)nc(N3CCCC3)c2CO1 | x | x | x | u | x | i | x | x | x
CC[C@]1(O)C[C@@H]2CN(CCc3c([nH]c4ccccc34)[C@](C(=O)OC)(c3cc4c(cc3OC)N(C=O)[C@H]3[C@@](O)(C(=O)OC)[C@H](C(=O)OC)[C@@]5(CC)C=CCN6CC[C@]43[C@H]65)C2)C1 | -27% | -3% | 6% | x | 0.5µM* | x | -22 | u | 8%
COc1ccc(S(=O)(=O)N(CC(=O)O)c2ccc(C)cc2)cc1 | 5% | 7% | -3% | x | x | x | x | x | x
Cc1ccc(-c2cc(-c3ccc(C)o3)nc(N)c2C#N)cc1 | 4% | 2% | -1% | i | -6% | i | x | x | x
NC(=O)C1C(c2ccccc2)=C1c1ccccc1 | 4% | -1% | 10% | x | 1% | x | x | x | x
COc1ccc(C2=Nn3c(nnc3-c3ccccc3OC)SC2)cc1OC | 0% | -1% | -9% | i | 1.3µM* | i | u | -27% | 0.04µM*
Cc1cc(C)n(-c2nc(Nc3ccccc3)nc(-n3nc(C)cc3C)n2)n1 | -4% | 2% | 14% | i | 12% | i | -2 | -7% | u
Cc1cc(-c2nnc3n2N=C(c2ccc(-c4ccccc4)cc2)CS3)n[nH]1 | -30% | 0% | -8% | i | u | i | -30 | u | 1.6µM*
CS(=O)(=O)Nc1cccc(-c2nccc(NCc3ccccc3)n2)c1 | 2% | -1% | 3% | i | 1% | i | x | x | x
COc1ccc2nc(NCc3ccccc3)[nH]c2c1 | 0% | -2% | -10% | i | u | i | x | x | x
COc1ccc(C)cc1S(=O)(=O)N(C)CC(N)=O | 6% | 1% | 8% | i | -5% | i | x | x | x
SMILES | HSD17B inh | AID923 | HADH2 inh | A350 fluor | CRE-bla Fsk | 4MU fluor | CHO via 24h | CHO tox 40h | CRE-luc potent
CCOc1cc(C2c3c(oc4cc(C)c(Cl)cc4c3=O)C(=O)N2Cc2ccco2)ccc1O (stereo not drawn) | u | 1% | u | 9e-08M* | 13µM* | 1e-07M* | -21 | -25% | 0.79µM*
COc1ccc(CNC(=O)Cn2nc(C(F)(F)F)c3c2CCC3)cc1 | 0% | 2% | 14% | u | -1% | u | x | x | x
CC(c1ccco1)N(C(=O)c1ccc(Cl)s1)c1ccccn1 (stereo not drawn) | 5% | -1% | 14% | i | 3% | i | x | x | x
CCOC(=O)c1[nH]c2cc(OC)c(OC)cc2c1NC(=O)c1ccc2c(c1)OCO2 | u | 1% | 10% | x | x | x | x | x | x
Cc1cc(C)nc(N2CCN(c3nc(C)nc4c3oc3ccccc34)CC2)n1 | 12% | 0% | u | i | 0% | i | 5 | -5% | 3.2µM*
O=C(COC(=O)c1ccccc1F)c1ccc(-n2nncc2-c2ccco2)cc1 | u | 1% | 6% | i | u | i | x | x | x
CC1CCc2c(sc3nc(C4CC4)nc(SCC(=O)NCc4ccco4)c23)C1 (stereo not drawn) | 11% | 4% | 9% | i | -1% | i | 3 | -2% | 8%
COC(=O)c1ccc(CSc2ccc3nnc(-c4cccc(F)c4)n3n2)o1 | u | -2% | u | x | 7.9µM* | x | -14 | -18% | 13µM*
CCN(C(=O)c1cn(C)c(=O)c2cc(OC)c(OC)cc12)c1ccccc1C | -21% | 1% | 6% | i | u | i | -3 | -7% | 5µM*
